This is part of a sample that, as a whole, favours compounds with a hit. Of some 83,000 tested, about 20% had one in any assay.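 48-hour exposure, single concentration, 96-well plates; percent growth endpoint where 0 means no net growth. Active: below 10.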 A number with no mark means an inactive call. Active and inactive are the calls of the source.
Tests used:
Experiment in all cases: NCI-60 one-dose screen, 48 h (100 = growth as untreated, 0 = no growth, -100 = all killed)
Conditions in all cases: 10 µM unless noted
DU-145 prostate = system: DU-145 prostate
K-562 leukemia = system: K-562 leukemia
MALME-3M melanoma = system: MALME-3M melanoma
MDA-MB-231 breast = system: MDA-MB-231 breast
RXF 393 renal = system: RXF 393 renal
SF-268 CNS = system: SF-268 CNS
SF-295 CNS = system: SF-295 CNS
SF-539 CNS = system: SF-539 CNS
UACC-257 melanoma = system: UACC-257 melanoma
M14 melanoma = system: M14 melanoma

| Structure (SMILES) | growth (DU-145 prostate) | growth (K-562 leukemia) | growth (MALME-3M melanoma) | growth (MDA-MB-231 breast) | growth (RXF 393 renal) | growth (SF-268 CNS) | growth (SF-295 CNS) | growth (SF-539 CNS) | growth (UACC-257 melanoma) | growth (M14 melanoma) |
| --- | --- | --- | --- | --- | --- | --- | --- | --- | --- | --- |
| Nc1ncnc2c1C(c1ccccc1)c1ccc3ccccc3c1O2 (stereo not given) | 99.8% | 70% | 110% | 89.1% | 104% | 84.7% | 88% | 90.7% | 79.7% | 95.8% |
| C1CN(SSN2CCOCC2)CCO1 | 3.92% [100 µM] (active) | 15.2% [100 µM] | -53.1% [100 µM] (active) | -79.4% [100 µM] (active) | -62.6% [100 µM] (active) | -78.9% [100 µM] (active) | 5.96% [100 µM] (active) | -37.6% [100 µM] (active) | 49.6% [100 µM] | -7.16% [100 µM] (active) |
| CCc1ccccc1-n1c(-c2ccc(OC)cc2)cc(-c2ccc(OC)cc2)c(C#N)c1=O | 98.6% | 108% | 99.6% | 62% | 32.2% | 51.9% | 55.1% | 23% | 111% | 100% |
| CC(C)c1ccc(C(=O)Nc2sc3c(c2C(N)=O)CCC(=O)C3)cc1 | 31.2% | 1.14% (active) | -23.8% (active) | -54.4% (active) | -7.12% (active) | 17.8% | -3.53% (active) | -68.8% (active) | -11.8% (active) | -55.6% (active) |
| COc1ccc(C(=O)/C=C/c2c(C(F)(F)F)nc3ccccn23)cc1OC | 4.16% (active) | 11.4% | 41.5% | 26.2% | 14.8% | 5.35% (active) | 0.39% (active) | -13.3% (active) | 30.5% | 14.8% |
| N#Cc1ccc(O)c(C2=NCC(c3ccccc3)O2)c1 (stereo not given) | 53.7% | 23.4% | 56.6% | 46.4% | 73.1% | 47.2% | 36.4% | 61.2% | 35.4% | 41.8% |
| O=C1c2c(c3c4ccccc4[nH]c3c3ccc4ccccc4c23)C(=O)N1CCN1CCOCC1 | 39.7% | 10.9% | 44.5% | 69.5% | 18% | 56.8% | 29.1% | 51.7% | 79.7% | 36.8% |
| CS(=O)(=O)Nc1cncc(-c2ccc3ncnc(Nc4cncc(Cl)c4)c3c2)c1 | 88.4% | 100% | 65.1% | 77.1% | 87.3% | 68.1% | 97.1% | 74.6% | 67.9% | 93.1% |
| COc1cc(-c2cncn2-c2ccc(-c3nc4ccc(F)cc4s3)cc2)ccc1F | -7.18% (active) | 62.8% | 99.3% | 103% | 52.5% | 81.3% | 90% | 92.8% | 79.7% | 102% |
| N#Cc1nc(-c2ccccc2)oc1S(=O)(=O)N1CCN(c2ccccc2)CC1 | 107% | 34.9% | 90.1% | 105% | 114% | 107% | 105% | 100% | 92.7% | 81.1% |
| CCN1C(=S)N(c2ccccc2)C2C1NN=c1s/c(=C3\C(=O)N(C(C)C)c4ccccc43)c(=O)n12 (stereo not given) | 58% | 87.2% | 60.7% | 36.5% | 107% | 95.8% | 98.9% | 10.4% | 92.7% | 81.8% |
| CCCCCCCCCCCCCCCCOCCCOP(=O)(O)C1CCCN(O)C1=O (stereo not given) | 24.6% | 19.4% | 20.4% | 42.7% | 7.41% (active) | 5.39% (active) | 3.46% (active) | -4.5% (active) | 18.2% | -3.96% (active) |
| C=C1C(=O)O[C@H]2[C@H]1CC/C(COC(=O)c1cc3ccccc3s1)=C\CC[C@@]1(C)O[C@@H]21 | -80.6% (active) | 2.38% (active) | -67.2% (active) | -66.1% (active) | -88.8% (active) | -60.6% (active) | 32% | -88.4% (active) | -63.3% (active) | -81.1% (active) |
| CCCCn1c(=O)[nH]c(N)c([C@@H]2c3c([nH]c(=O)n(CCCC)c3=O)Oc3ccc4ccccc4c32)c1=O | 47.5% | 76.3% | 38.5% | 55.4% | 99.6% | 8.16% (active) | 89.1% | 95.8% | 93% | 31.1% |
| COC1=CC(c2ccc[nH]2)=N/C1=C\c1[nH]c(C)c(C)c1CCC(=O)OCc1ccccc1 | 18.4% | -7.62% (active) | -64.8% (active) | -49.5% (active) | -35.2% (active) | 5.89% (active) | -60.1% (active) | -52.3% (active) | -49% (active) | -60.8% (active) |
| CCC(=C(c1ccc(OCCN2CCCCC2)cc1)c1ccc(OCCN2CCCCC2)cc1)c1ccc(Cl)cc1 | -89.8% (active) | -37% (active) | -83.4% (active) | -90.1% (active) | -81.4% (active) | -72.1% (active) | -89.7% (active) | -97.3% (active) | -76.9% (active) | -83.1% (active) |
| CCSc1nc2scc(C)c2c(=O)[nH]1 | 105% | 99.9% | 106% | 104% | 112% | 100% | 99.2% | 99.2% | 105% | 107% |
| CC(O)(c1ccccc1)C(c1ccccc1)C1CCCCN1 (stereo not given) | 103% | 95.6% | 97.5% | 93.9% | 106% | 99.6% | 99.8% | 96.5% | 96.2% | 92.3% |
| CCOC(=O)C1=C(C)NC(=O)NC1c1c(Cl)n(CCCl)c2ccccc12 (stereo not given) | 107% | 99.3% | 94.4% | 105% | 98.1% | 88% | 95.3% | 97.2% | 92.7% | 98.2% |
| O=S(=O)(c1ccccc1)n1cc2c(c1)-c1nc(Nc3ncccn3)sc1CC2 | 34.6% | 73.8% | 50.3% | 52.5% | 34.6% | 66.3% | 67.3% | 35.6% | 50.4% | 45.8% |
| N#CC1=C(N)Oc2c(c(=O)[nH]c3ccc(Cl)cc23)C12C(=O)c1ccccc1C2=O | 106% | 126% | 95% | 90.3% | 101% | 92% | 104% | 92.3% | 101% | 97.8% |
| COc1ccc2c(c1)CC[C@H](O)/C2=C/c1cc(OC)c(OC)c(OC)c1 | 0.0757% (active) | 8.97% (active) | 64% | 14.5% | 15.5% | 27.1% | 8.44% (active) | -5.68% (active) | 47.3% | 6.27% (active) |
| CC(=O)/C(=C\c1c(-c2ccccc2)[nH]c2ccccc12)S(C)(=O)=O | 13.2% | -25.7% (active) | 32.9% | 32.3% | -5.08% (active) | 41.6% | 3.77% (active) | -34.8% (active) | 59.8% | 3.01% (active) |
| COc1ccc(/C=C/C(=O)c2ccc(Nc3ccnc4cc(Cl)ccc34)cc2)cc1 | 103% | 45% | 142% | 80.7% | 13.5% | 100% | 77.4% | 86.8% | 102% | 87.8% |
| Nc1c(C(=O)Nc2ccncc2)sc2nc3c(cc12)C(O)CCC3 (stereo not given) | 96.8% | 88.7% | 118% | 96.8% | 107% | 95.1% | 106% | 96.2% | 96.3% | 114% |
